An excerpt weighted towards active compounds, which were near 2.4% of everything screened.
A3G deaminase = inhibitors of human APOBEC3G DNA deaminase; recombinant A3G, ssDNA deamination FAM/TAMRA fluorescence; actives 0.28% (n = 330,000); inhibition, % at 20 µM; AID 493012;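 active = inhibition of at least 40% at 20 µM, with no more than 30% in the related APOBEC3A deaminase screen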
CendR NRP1 mod = modulators of CendR peptide binding to human neuropilin-1. O14786. FAM-RPARPAR peptide binding to NRP-1, fluorescence polarization. inhibition, % at 25 µM. actives 0.85% (n = 360,000);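 active = inhibition or corrected inhibition above about 18%, plus a signal ratio from 0.5 to 1.5, limit read from the data, passing the limit was not always enough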
Target sequence (O14786 whole entry, looked up): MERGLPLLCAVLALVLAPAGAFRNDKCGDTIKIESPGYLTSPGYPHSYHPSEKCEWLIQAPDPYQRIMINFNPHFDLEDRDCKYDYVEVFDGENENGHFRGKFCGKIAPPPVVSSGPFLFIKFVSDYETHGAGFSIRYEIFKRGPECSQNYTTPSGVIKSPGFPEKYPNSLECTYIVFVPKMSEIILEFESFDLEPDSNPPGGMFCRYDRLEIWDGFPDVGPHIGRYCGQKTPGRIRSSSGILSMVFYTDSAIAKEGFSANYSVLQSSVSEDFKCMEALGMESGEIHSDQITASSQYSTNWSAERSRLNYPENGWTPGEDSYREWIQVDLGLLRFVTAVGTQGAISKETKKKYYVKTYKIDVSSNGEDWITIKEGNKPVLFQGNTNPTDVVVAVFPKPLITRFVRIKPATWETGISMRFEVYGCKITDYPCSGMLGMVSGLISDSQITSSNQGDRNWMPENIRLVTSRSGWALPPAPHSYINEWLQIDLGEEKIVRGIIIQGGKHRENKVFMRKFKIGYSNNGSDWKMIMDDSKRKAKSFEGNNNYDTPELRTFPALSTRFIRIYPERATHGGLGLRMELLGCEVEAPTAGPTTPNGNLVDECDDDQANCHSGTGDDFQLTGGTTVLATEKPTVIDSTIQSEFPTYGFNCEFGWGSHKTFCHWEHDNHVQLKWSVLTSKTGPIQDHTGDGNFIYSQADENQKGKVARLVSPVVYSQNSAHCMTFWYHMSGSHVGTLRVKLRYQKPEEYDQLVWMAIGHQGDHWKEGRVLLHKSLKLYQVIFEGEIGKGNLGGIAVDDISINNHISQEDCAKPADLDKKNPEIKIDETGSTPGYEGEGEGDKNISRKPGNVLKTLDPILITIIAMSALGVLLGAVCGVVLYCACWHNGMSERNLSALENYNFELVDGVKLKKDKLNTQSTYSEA
APOBEC3A inh = blocks human APOBEC3A ssDNA deamination | AID 493011 | actives 0.41% (n = 330,000) | inhibition, % at 20 µM | recombinant A3A, FAM/TAMRA ssDNA deamination fluorescence;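 active = at least 40% inhibition at 20 µM here, with at most 30% in a related deaminase screen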
ADAM10 inh = inhibits human ADAM10 | O14672 | recombinant ADAM10, EDANS/DABCYL FRET peptide cleavage, 3 h | inhibition, % at 7 µM | actives 0.62% (n = 370,000);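 active = inhibition above a per-campaign cutoff equal to the mean of compounds falling between control-based bounds plus 3 SD, cut at about 20% in these data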
ADAM17 inh = inhibits human ADAM17 | AID 720648 | recombinant ADAM17, EDANS/DABCYL FRET peptide cleavage | actives 0.83% (n = 370,000) | inhibition, % at 6.95 µM | P78536;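 active = inhibition above the mean of compounds lying between control limits plus 3 SD, set per campaign, cut at about 8.5% in these data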
ADAM10 ctr = counter-screen for ADAM17 exosite inhibitors: inhibitors of human ADAM10; shares compounds with ADAM17 inh; recombinant ADAM10, EDANS/DABCYL FRET peptide cleavage, 3 h; inhibition, % at 6.95 µM; actives 47% (n = 2,900);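 active = mean inhibition over the triplicate runs exceeds the activity threshold set in the earlier primary screen, cut at about 20% in these data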
ADAM17 confirm = human ADAM17 inhibition, confirmation. shares compounds with ADAM17 inh. recombinant ADAM17, EDANS/DABCYL QFRET peptide cleavage. inhibition, % at 6.95 µM. actives 65% (n = 2,900). AID 743257;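 active = mean inhibition across replicates above the hit cutoff set in the primary screen, cut at about 8.5% in these data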
Large screens that a line does not name were inactive (follow-up assays come after a bar, where shown).

C#CCOCCOCCOCCNc1nc(N2CCOCC2)nc(N2CCN(C(=O)[C@H](CCC(=O)O)n3cc(C(N)CC(C)C)nn3)CC2)n1 (some centres undefined)	none (no result: A3G deaminase, CendR NRP1 mod, APOBEC3A inh)
O=C(NCc1ccccc1Cl)c1nnc(CS(=O)(=O)c2ccccc2)o1	ADAM17 inh 10.9 | ADAM10 ctr inactive | ADAM17 confirm inactive
COc1cccc(CNC(=O)C2CCCN(S(=O)(=O)c3c(C)noc3/C=C/N(C)C)C2)c1 (centres undefined)	ADAM17 inh 8.9 | ADAM10 ctr inactive | ADAM17 confirm inactive
COc1ccc(C2=NN(C(=O)CSc3nnc(-c4ccccc4F)o3)C(c3ccco3)C2)cc1 (centres undefined)	ADAM17 inh 11 | ADAM10 ctr inactive | ADAM17 confirm inactive
COC(=O)[C@]12C[C@H](CC(=O)NCc3cccc4ccccc34)C(=O)N(Cc3ccc4c(c3)OCO4)C1=C[C@H](C(C)C)O[C@@H]2C1CC1	none (no result: A3G deaminase, CendR NRP1 mod, APOBEC3A inh)
CCCCn1nnnc1C(c1cc2ccccc2o1)N1CCN(c2cc(C)nc3ccccc23)CC1 (centres undefined)	ADAM17 inh 8.8 (no result: A3G deaminase, APOBEC3A inh) | ADAM10 ctr inactive | ADAM17 confirm inactive
COc1ccc(N2C(=O)CCC(C(=O)NCc3ccccn3)C2c2ccc(F)cc2)cc1 (centres undefined)	none
Cc1cccc(Nc2nc(N)c([N+](=O)[O-])c(NCc3ccccc3)n2)c1	ADAM17 inh 9.2 | ADAM10 ctr inactive | ADAM17 confirm inactive
COC(=O)N1CCCCC1c1cc(C(=O)NCc2ccc(Cl)c(Cl)c2)no1 (centres undefined)	none (no result: A3G deaminase, APOBEC3A inh)
COc1ccc(Cn2c(SC)nc3ccccc32)cc1[N+](=O)[O-]	ADAM17 inh 8.7 | ADAM10 ctr inactive | ADAM17 confirm inactive
COC(=O)c1cccc(C(=O)N2CCCC(Nc3ccc(C)c(C)c3)C2)c1 (centres undefined)	ADAM17 inh 11 | ADAM10 ctr inactive | ADAM17 confirm inactive
CCOc1ccc(CN2C(=O)c3ccccc3C2=O)cc1C(=O)Nc1nnc(SCC)s1	none
COc1cccc(Cn2cnc3c(NS(=O)(=O)c4cc(Cl)ccc4Cl)c(C)c(C)cc32)c1	ADAM17 inh 8.9 | ADAM10 ctr 20.1 | ADAM17 confirm 10.6
CCn1c2ccccc2c2cc(NC(=O)COC(=O)c3ccc(F)cc3Cl)ccc21	none (no result: A3G deaminase, CendR NRP1 mod, APOBEC3A inh)
O=C(Nc1nccs1)[C@@H]1CCCN1C(=O)c1cccs1	none
N#Cc1cccc(NC(=O)c2cc(C3CCCCN3S(=O)(=O)c3ccccc3)on2)c1 (centres undefined)	ADAM17 inh 12.0 (no result: A3G deaminase, APOBEC3A inh) | ADAM10 ctr inactive | ADAM17 confirm 12.3
COc1cccc(CN(C)C(=O)[C@@H](Cc2ccccc2)NC(=O)[C@H]2O[C@@H](n3ccc(=O)[nH]c3=O)[C@H](O)[C@@H]2O)c1	none (no result: A3G deaminase, CendR NRP1 mod, APOBEC3A inh)
Cc1ccc(C(=O)Nc2cc(S(=O)(=O)N3CCOCC3)ccc2N2CCCC2)cc1	none
CCn1c(C)nc2cc(S(=O)(=O)C(F)F)ccc21	none
COc1ccccc1NC(=O)Cn1nnc(-c2ccccc2NS(=O)(=O)c2ccccc2)n1	ADAM17 inh 9.3 | ADAM10 ctr 37 | ADAM17 confirm 22
COc1c(OC(C)=O)ccc(/C=C/c2ccc3cccc(OCc4ccccc4)c3n2)c1[N+](=O)[O-]	ADAM17 inh 9.7 | ADAM10 ctr inactive | ADAM17 confirm 9.2
C=Cc1ccc(C(=O)N2CCC(n3nnc4ncccc43)CC2)cc1	none (no result: A3G deaminase, CendR NRP1 mod, APOBEC3A inh)
Cc1cc(-c2csc(NC(=O)c3cc4ccccc4o3)n2)c(C)n1C	ADAM17 inh 10.9 | ADAM10 ctr inactive | ADAM17 confirm inactive
CCc1ccc(N(CC(=O)Nc2nc3ccc(C)cc3s2)S(=O)(=O)c2c(C)noc2C)cc1	ADAM17 inh 9.7 | ADAM10 ctr 46.5 | ADAM17 confirm 25.8
COC(=O)CC#C[C@H](C)[C@@H](NS(C)(=O)=O)C(C)(C)COCc1ccccc1	none (no result: A3G deaminase, CendR NRP1 mod, APOBEC3A inh)
Cc1cccc2cc(CN(Cc3cccs3)Cc3nnnn3Cc3ccccc3)c(=O)[nH]c12	ADAM17 inh 11.2 | ADAM10 ctr inactive | ADAM17 confirm inactive
CCO[C@H]1OC(C(=O)NCc2nc3ccccc3[nH]2)=C[C@@H](c2csc3ccccc23)[C@@H]1CCCO	ADAM17 inh 12 | ADAM10 ctr inactive | ADAM17 confirm inactive
COC(=O)[C@]12C[C@H](CC(=O)NCCCCc3ccccc3)C(=O)N(Cc3ccccc3)C1=C[C@H](C(C)C)O[C@@H]2C1CC1	ADAM17 inh 16.8 (no result: A3G deaminase, CendR NRP1 mod, APOBEC3A inh) | ADAM10 ctr 25.9 | ADAM17 confirm 13.2
Cc1ccc(S(=O)(=O)NCCC(=O)Nc2ccc(Cl)c(Cl)c2)cc1	ADAM17 inh 9.2 | ADAM10 ctr 25.4 | ADAM17 confirm 14.7
COc1cccc(CN(Cc2ccco2)S(=O)(=O)c2ccc(S(=O)(=O)NCc3ccccc3)cc2)c1OC	ADAM10 inh 39.0, ADAM17 inh 14.0 | ADAM10 ctr 43.1 | ADAM17 confirm 23.7
COc1cc2c(c(OC)c1OC)-c1c(cc(OC)c(OC)c1OC)C[C@H](C)[C@H](C)C2	none
Cc1cc(C)c(S(=O)(=O)Nc2ccc3c4c(cccc24)CC3)c(C)c1	ADAM17 inh 9.3 | ADAM10 ctr inactive | ADAM17 confirm 12
C[C@@H](NC(=O)c1nc[nH]c1C(=O)N1CCc2ccccc2C1)c1ccccc1	ADAM17 inh 9.0 | ADAM10 ctr inactive | ADAM17 confirm inactive
CC(C)(C)S(=O)N1Cc2cc(C(=O)NCC(F)(F)F)nc(-c3cccc(-c4cccc(F)c4)c3)c2[C@H]1CCO (some centres undefined)	ADAM17 inh 10 (no result: A3G deaminase, APOBEC3A inh) | ADAM10 ctr 20 | ADAM17 confirm 11
O=C(Nc1cccc(F)c1)Nc1ccc2c(c1)OCO2	ADAM17 inh 10.1 | ADAM10 ctr inactive | ADAM17 confirm inactive
COCc1n[nH]c(=S)n1-c1ccccc1	none
NS(=O)(=O)c1ccc(NC(=O)N[C@@H](Cc2ccccc2)C(=O)O)cc1	ADAM17 inh 9.8 (no result: A3G deaminase, APOBEC3A inh) | ADAM10 ctr inactive | ADAM17 confirm inactive
OC(c1ccccc1)(c1ccccc1)C1CCN(CCCOc2ccc(C(F)(F)F)cc2)CC1	ADAM17 inh 11.1 (no result: A3G deaminase, CendR NRP1 mod, APOBEC3A inh) | ADAM10 ctr 24.2 | ADAM17 confirm 9.8
CC(C)N(C[C@@H]1CSCCS(=O)(=O)N1)C(C)C	none (no result: A3G deaminase, CendR NRP1 mod, APOBEC3A inh)
CCOC(=O)c1cnc2ccc(Br)cc2c1NCC(C)O (centres undefined)	ADAM17 inh 10 (no result: A3G deaminase, APOBEC3A inh) | ADAM10 ctr inactive | ADAM17 confirm inactive
COc1ccc(S(=O)(=O)Nc2ccc3c(c2)CC(=O)N([C@@H](C)CO)C[C@H](C)[C@@H](CN(C)S(=O)(=O)c2ccc(F)cc2)O3)cc1	ADAM17 inh 10 | ADAM10 ctr inactive | ADAM17 confirm inactive
CC(C)(C)OC(=O)C[C@H]1C/C=C\C[C@H](CC(=O)N[C@H](CO)Cc2ccccc2)C(=O)N[C@@H](Cc2ccccc2)COC1=O	ADAM17 inh 12 | ADAM10 ctr inactive | ADAM17 confirm inactive
CN(Cc1ccc(F)cc1)C(=O)c1cccc(OCc2ccccc2)c1	ADAM17 inh 8.7 | ADAM10 ctr inactive | ADAM17 confirm 12.0
CCn1c(-c2ccc3ncccc3c2)n[nH]c1=S	none
Cc1ccc(NC(=O)COC(=O)Cc2c[nH]c3ccccc23)cc1C	ADAM17 inh 14.0 | ADAM10 ctr inactive | ADAM17 confirm inactive
O=C(Nc1ccccc1)C1=C[C@@H](C2CCCCC2)C[C@@H](OCc2ccc(CO)cc2)O1	ADAM17 inh 8.7 | ADAM10 ctr inactive | ADAM17 confirm 12.6
Cc1ccc(NC(=O)CSc2nnc(-c3cc(-c4ccc(Cl)cc4)n[nH]3)n2N)cc1	none (no result: A3G deaminase, CendR NRP1 mod, APOBEC3A inh)
COC(=O)c1cc2c(c3c4ccccc4n(S(=O)(=O)c4ccc(C)cc4)c13)C(=O)N(CC(C)C)C2	none (no result: A3G deaminase, CendR NRP1 mod, APOBEC3A inh)
COc1cc(NC(=O)c2ccc(S(=O)(=O)N(C)c3ccccc3)cc2)cc(OC)c1	ADAM17 inh 10.3 | ADAM10 ctr 29.8 | ADAM17 confirm 16.8
